Assay results from PubChem BioAssay (Tox21).
Results filed as inconclusive are left out. The source made the active and inactive calls. Unless noted, calls come from the whole dose curve; as a rule, active = well fitted curve in the direction sought with a large enough effect in the repeat runs; inconclusive = weak or mixed curves; inactive = no such curve, though single readings can be large; an effect the other way counts as inactive or inconclusive.

Tests used:
[1] = qHTS assay for small molecule agonists of the p53 signaling pathway (AID 651631; calls by dose curve; note: nearly all actives have a fitted effect of over 15% in size)
Procedure, shortened: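 We treat p53RE-bla HCT-116 cells with compounds for 16 h at 37 °C, add LiveBLAzer B/G FRET substrate for 2 h at room temperature, and measure fluorescence intensity.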

[2] = qHTS assay for small molecules that induce genotoxicity in human embryonic kidney cells expressing luciferase-tagged ATAD5 (AID 651632); note: nearly all actives have a fitted effect of over 15% in size
Procedure, shortened: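 Test compounds were delivered by pin tool onto HEK293T reporter cells (2,000/well) expressing ATAD5 fused to luciferase. After 16 hr at 37C, 5% CO2, Amplite was added for 30 min at room temperature and luminescence was measured.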

[3] = qHTS assay for small molecule agonists of the p53 signaling pathway - cell viability (AID 651633; calls by dose curve;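 note: p53RE-bla HCT reporter cells with a stable beta-lactamase p53 reporter; series mostly up to about 83 µM; nearly all actives have a fitted effect of over 30% in size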)
Procedure, shortened: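 p53RE-bla cells, seeded at 4,000 per well and rested 5 h at 37 C/5% CO2, received compounds in DMSO for 16 h at 37 C. CellTiter-Glo was then added, and luminescence was read after 30 min at room temperature to gauge cytotoxicity.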

[4] = qHTS assay for small molecule disruptors of the mitochondrial membrane potential - cell viability (AID 720634; calls by dose curve;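 note: human HepG2 liver cancer cells; series mostly up to about 83 µM; nearly all actives have a fitted effect of over 20% in size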)
Procedure, shortened: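 Same-well counter-screen: following the MMP dye addition, CellTiter-Glo was added to 1 hr compound-treated HepG2 cells and luminescence read after 30 min at room temperature.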

[5] = qHTS assay to test for compound auto fluorescence at 590 nm (red) in HepG2 cells (AID 720674)
Procedure, shortened: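 Rose Bengal sodium served as the red fluorophore standard. HepG2 monolayers (overnight attachment, MEM with 10% FBS) were exposed to test compounds for 1 hr at 37 C and read at Ex 540/Em 590 nm.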

[6] = qHTS assay to test for compound auto fluorescence at 535 nm (green) in HepG2 cells (AID 720675)
[7] = qHTS assay to test for compound auto fluorescence at 460 nm (blue) in HEK293 cells (AID 720678)
Procedure, shortened: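 After cell attachment (4-5 hr, 37C), compounds were pinned onto HEK293 monolayers in 10% dialyzed FBS medium. The blue channel (405/460 nm) was read following overnight culture. Equivalency was calculated against triamterene.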

[8] = qHTS assay to test for compound auto fluorescence at 590 nm (red) in HEK293 cells (AID 720679)
Procedure, shortened: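 Plates of HEK293 cells (10% dialyzed FBS) are treated with 23 nL compound or DMSO vehicle after a 4-5 hr attachment period, incubated overnight at 37C, and read for red fluorescence at 540/590nm.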

[9] = qHTS assay to test for compound auto fluorescence at 535 nm (green) in HEK293 cells (AID 720680)
[10] = qHTS assay to test for compound auto fluorescence at 460 nm (blue) in HEK293 cell free culture (AID 720681)
Procedure, shortened: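 Test compounds were pinned into cell-free culture medium (DMEM with 10% FBS) and fluorescence was read directly at Ex/Em 405/460 nm. Signals were expressed as fluorescence equivalents of triamterene, with DMSO vehicle as control.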

[11] = qHTS assay to test for compound auto fluorescence at 535 nm (green) in HEK293 cell free culture (AID 720682)
Procedure, shortened: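 Green-channel intensity (Ex/Em 485/535 nm) was recorded from compound-treated wells containing only DMEM with 10% FBS. Fluorescein provided the equivalency standard.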

[12] = qHTS assay to test for compound auto fluorescence at 590 nm (red) in HEK293 cell free culture (AID 720683)
Procedure, shortened: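 Tox21 10K library compounds were pinned into cell-free DMEM with 10% FBS and fluorescence was read at excitation 540 nm. Activity is expressed as Rose Bengal sodium equivalency.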

[13] = qHTS assay to test for compound auto fluorescence at 590 nm (red) in HepG2 cell free culture (AID 720684)
Procedure, shortened: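 Ex 540 / Em 590 nm read of compound in cell-free MEM (10% FBS). Rose Bengal sodium reference.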

[14] = qHTS assay to test for compound auto fluorescence at 460 nm (blue) in HepG2 cell free culture (AID 720685)
Procedure, shortened: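 Cell-free plates of MEM plus 10% FBS received 23 nL compound or DMSO vehicle; blue-channel (405/460 nm) intensity scored against triamterene as reference fluorophore.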

[15] = qHTS assay to test for compound auto fluorescence at 535 nm (green) in HepG2 cell free culture (AID 720686)
[16] = qHTS assay to test for compound auto fluorescence at 460 nm (blue) in HepG2 cells (AID 720687)
Procedure, shortened: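 Cells (2,000/well in MEM with 10% FBS) attached overnight at 37 C, then were exposed to compound or DMSO for 1 hr at 37 C, 5% CO2. Fluorescence read at Ex/Em 405/460 nm, expressed as triamterene-equivalent signal.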

[17] = target: Glucocorticoid receptor (Homo sapiens) (UniProt P04150); experiment: qHTS assay to identify small molecule agonists of the glucocorticoid receptor (GR) signaling pathway (AID 720691; active = well fitted activation curve with a large enough effect in the signal ratio in the repeat runs, not every such curve was filed as active; the % refers to the signal ratio; note: potency is the fitted concentration of half-maximal effect)
Glucocorticoid receptor (Homo sapiens), sequence (P04150 whole entry, looked up): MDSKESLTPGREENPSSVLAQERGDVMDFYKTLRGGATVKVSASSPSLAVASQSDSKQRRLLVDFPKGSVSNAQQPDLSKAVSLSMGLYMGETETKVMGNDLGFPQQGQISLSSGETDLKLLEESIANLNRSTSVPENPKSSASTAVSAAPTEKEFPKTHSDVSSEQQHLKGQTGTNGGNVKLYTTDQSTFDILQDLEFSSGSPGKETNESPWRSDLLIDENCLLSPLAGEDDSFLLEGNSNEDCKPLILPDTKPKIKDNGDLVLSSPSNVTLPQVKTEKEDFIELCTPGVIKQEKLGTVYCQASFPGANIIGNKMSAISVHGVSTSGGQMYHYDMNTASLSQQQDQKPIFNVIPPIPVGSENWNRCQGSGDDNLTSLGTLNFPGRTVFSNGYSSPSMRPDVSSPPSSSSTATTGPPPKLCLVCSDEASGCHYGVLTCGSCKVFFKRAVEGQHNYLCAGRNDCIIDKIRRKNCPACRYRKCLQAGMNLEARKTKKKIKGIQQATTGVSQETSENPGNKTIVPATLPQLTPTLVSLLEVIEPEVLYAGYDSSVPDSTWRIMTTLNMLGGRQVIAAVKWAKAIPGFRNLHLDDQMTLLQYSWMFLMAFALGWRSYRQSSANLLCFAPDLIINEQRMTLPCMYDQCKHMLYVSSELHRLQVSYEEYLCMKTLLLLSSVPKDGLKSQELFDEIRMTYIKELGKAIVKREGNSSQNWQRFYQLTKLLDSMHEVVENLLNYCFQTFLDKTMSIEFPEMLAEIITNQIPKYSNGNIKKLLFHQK
Procedure, shortened: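 A HeLa cervical cancer line expressing GR and a glucocorticoid response element-driven beta-lactamase gene is treated with compounds for 18 h; LiveBLAzer B/G FRET substrate is then applied and fluorescence read.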

[18] = target: Glucocorticoid receptor (Homo sapiens) (UniProt P04150); experiment: qHTS assay to identify small molecule antagonists of the glucocorticoid receptor (GR) signaling pathway (AID 720692; active = well fitted inhibition curve with a large enough effect in the signal ratio in the repeat runs, not every such curve was filed as active; the % refers to the signal ratio)
Procedure, shortened: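 GRE-bla HeLa line, dex-stimulated (5 nM final). Compound exposure 18 h, 37 C. Beta-lactamase FRET read after 2 h RT substrate.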

[19] = qHTS assay for small molecules that induce genotoxicity in human embryonic kidney cells expressing luciferase-tagged ATAD5 - cell viability (AID 651634; calls by dose curve; note: nearly all actives have a fitted effect of over 25% in size)
Procedure, shortened: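 Quantitative high-throughput format. HEK293T cells expressing ATAD5 fused to luciferase were plated at 2,000 cells/well and treated 15.5 hr with compound versus DMSO. Viability was determined by fluorescent live-cell protease substrate, 30 min at 37C.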

[20] = qHTS assay for small molecule disruptors of the mitochondrial membrane potential (AID 720635)
Procedure, shortened: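 HepG2 cells (2,000/well) attached overnight at 37C, then took compound for 1 hr at 37C, 5% CO2. Mito-MPS dye was added for 30 min; fluorescence was read at 490/535 nm (monomers) and 540/590 nm (aggregates).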

Measured: Potency

NS(=O)(=O)c1cc2c(cc1Cl)NC(C1CC3C=CC1C3)NS2(=O)=O (stereo not given)
not listed: [19] | [20]
inactive: all other assays above

CCCCCCCCS(=O)(=O)Cl
not listed: [1] | [18]
inactive: all other assays above

CC(C)(O)C(=O)c1ccccc1
not listed: [1]
inactive: all other assays above

CCN(CC)CCNC(=O)c1cc(S(C)(=O)=O)ccc1OC
not listed: [3]
inactive: all other assays above

CCCN(CCC)CCc1cccc2c1CC(=O)N2
not listed: [1] | [14] | [18]
inactive: all other assays above

NS(=O)(=O)c1cc(C(=O)O)cc(N2CCCC2)c1Oc1ccccc1
active: [17] 9.1 µM
not listed: [1] | [20]
inactive: all other assays above

CC(=O)c1ccccc1O
not listed: [1] | [17] | [18] | [20]
inactive: all other assays above
